Screening data (PubChem)
Shown are actives, neighbours in structure and some others; about 4% of the full set was active somewhere.
Bead autofluor = flagged as autofluorescent in microsphere protease counterscreen; compound autofluorescence counterscreen, microsphere flow cytometry; hits give high values; fluorescence intensity (concentration not given with the values); 360,000 tested, 3.1% active; AID 624483; in the data active means fluorescence intensity above about 16000; inconclusive means no clear call, values can overlap the other calls
BoNT A protease = BoNT A light chain protease inhibition | multiplex microsphere protease substrate cleavage, flow cytometry | 360,000 tested, 0.17% active | inhibition, % at 10 µM | AID 588499; further: plate controls were buffer without enzyme for full effect and enzyme alone for no effect
BoNT F protease = BoNT F light chain protease inhibition; Multiplex microsphere protease cleavage assay, flow cytometry; inhibition, % at 10 µM; 360,000 tested, 0.22% active; in the data active means inhibition above about 35%, passing the limit was not always enough; inconclusive means no clear call, values can overlap the other calls; further: plate controls were buffer without enzyme for full effect and enzyme alone for no effect
DUSP3 inh = blocks human VHR1 dual specificity phosphatase | P51452 | recombinant VHR phosphatase, pNPP absorbance | inhibition, % at 13.3 µM | 290,000 tested, 0.52% active | AID 1654; in the data active means inhibition above about 50%
Anthrax LF prot = blocks Bacillus anthracis lethal factor protease | P15917 | multiplex microsphere protease cleavage assay, LF | inhibition, % at 10 µM | 360,000 tested, 0.12% active | AID 588501; further: plate controls were buffer without enzyme for full effect and enzyme alone for no effect
Target sequence (P15917 whole entry, looked up): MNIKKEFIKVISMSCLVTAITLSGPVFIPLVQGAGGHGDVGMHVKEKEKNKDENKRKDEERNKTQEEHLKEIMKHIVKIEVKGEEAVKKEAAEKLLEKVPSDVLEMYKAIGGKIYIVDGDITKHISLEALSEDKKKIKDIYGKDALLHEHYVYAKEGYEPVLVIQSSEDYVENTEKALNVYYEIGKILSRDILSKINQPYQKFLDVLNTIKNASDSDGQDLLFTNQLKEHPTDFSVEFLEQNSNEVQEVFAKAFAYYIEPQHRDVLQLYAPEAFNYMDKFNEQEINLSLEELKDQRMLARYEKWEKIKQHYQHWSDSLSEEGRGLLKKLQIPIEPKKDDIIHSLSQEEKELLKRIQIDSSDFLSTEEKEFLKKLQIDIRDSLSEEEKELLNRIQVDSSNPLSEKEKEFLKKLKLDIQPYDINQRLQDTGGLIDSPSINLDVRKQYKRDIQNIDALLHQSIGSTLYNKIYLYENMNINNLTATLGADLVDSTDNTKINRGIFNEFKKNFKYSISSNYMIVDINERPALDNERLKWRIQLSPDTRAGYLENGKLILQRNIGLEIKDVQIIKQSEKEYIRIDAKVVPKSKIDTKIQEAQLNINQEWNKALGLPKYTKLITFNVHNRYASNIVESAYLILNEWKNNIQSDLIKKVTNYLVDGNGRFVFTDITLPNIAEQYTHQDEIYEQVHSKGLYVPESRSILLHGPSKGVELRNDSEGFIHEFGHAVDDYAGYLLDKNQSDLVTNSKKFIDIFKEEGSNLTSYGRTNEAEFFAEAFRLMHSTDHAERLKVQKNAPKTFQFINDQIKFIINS
MazEF act = increases E. coli MazEF RNase cleavage of RNA; P0AE70; FAM/BHQ RNA-DNA oligo cleavage fluorescence, 5 h; activation, % at 20 µM; 350,000 tested, 0.32% active; AID 504720; in the data active means activation above about 50%
Active calls of the source: *; ? = inconclusive; / = no result shown. Unless noted, no stated cut-off is given here; in the data, active means inhibition above about 30%; inconclusive means no clear call, values can overlap the other calls; inactive means below that.

SMILES	Bead autofluor	BoNT A protease	BoNT F protease	DUSP3 inh	Anthrax LF prot	MazEF act
CCCOc1ccc(Cn2cnc3ccccc32)cc1	16239*	0.7	-1.7	13.4	0.4	-4.4
O=C(NNc1ccc([N+](=O)[O-])cc1)C12CC3CC(CC(C3)C1)C2	20243*	-0.9	-3.2	13.7	-0.4	0.9
Cc1ccc(O)c(-c2cc(C(F)(F)F)[nH]n2)c1	21889*	?	-8.9	23.1	-2.3	6.6
CCC(C(=O)NCCCN1CCCC1=O)n1c2ccccc2c2nc(=O)cc(C)n21 (centres undefined)	5200	4.1	2.6	-3.0	5.8	13.5
Cc1ccc(S(=O)(=O)O)c(C)c1N1CCCC1=O	20761*	-3.1	-5.6	15.5	2.0	3.9
Cc1ccc(S(=O)(=O)N2C[C@H]3C(=O)C[C@@H](c4ccccc4)N(S(=O)(=O)c4ccc(C)cc4)[C@H]3C[C@H]2c2cccc(Cl)c2)cc1	3654	-0.5	-6.5	/	-2.2	-6.0
CCOC(=O)c1snc2c(=O)[nH]cnc12	18607*	-6.6	-13.2	35.7	-4.1	-3.8
CCOC(=O)c1ccc(NC(=O)N2CCCCC2)cc1	3015	0.2	-5.6	24.3	0.1	-1.8
CCc1ccc(-n2c(=O)c3ccccc3n(CC(=O)C(C)(C)C)c2=O)cc1	6972	-1.1	-10.0	-6.4	-0.2	0.4
CC(C)Sc1nnc([C@@H](N)Cc2ccccc2)o1	16323*	0.4	-0.5	16.4	2.1	0.9
COc1ccc(CN2C(=O)CN(C3CCCCCC3)C(=O)C2c2ccc(F)cc2)cc1 (centres undefined)	10567	0.3	-1.4	20.8	-0.4	11.6
N=c1c(C(=O)NCCc2ccccc2)cc2c(=O)n3ccccc3nc2n1Cc1ccco1	3691	3.3	7.5	16.6	11.1	13.6
Cc1ccc(C(=O)Nc2nnc(CC(=O)N/N=C/c3ccc(O)c(O)c3)s2)cc1	3837	0.8	?	54.2*	-0.4	-6.4
COc1ccccc1CCn1cnc(Cc2ccccc2)c1C(C)C	7629	-0.2	-7.3	/	-0.4	/
Cn1c(C(=O)N2CCN(c3cccc(C(F)(F)F)c3)CC2)cc2sccc21	21909*	-4.3	-4.7	0.1	-2.8	-5.4
O=C(COC(=O)c1cc(-c2cccc3ccccc23)nc2ccccc12)NC1CCS(=O)(=O)C1 (centres undefined)	2589	4.9	-6.3	5.4	2.2	291.9*
COCc1[nH]nc2c1C(c1ccc(F)cc1F)C(C#N)=C(N)O2 (centres undefined)	7050	-2.2	-5.4	24.4	2.3	8.5
COc1cccc(C(C)NC(=O)C2CCCO2)c1 (centres undefined)	3901	-6.0	-15.6	1.0	-5.5	-5.7
COc1ccc(-n2c(-c3ccc(Cl)cc3)c[n+]3c2CCc2ccccc2-3)cc1	4685	-0.2	-1.9	19.9	-2.8	16.8
Cc1ccc(/C=C2\CCC3=C2OC(N)=C(C#N)C3c2ccc(C)cc2)cc1 (centres undefined)	10272	6.8	41.5*	-4.7	5.5	-218.9
Clc1ccc(CNCCC2=CCCCC2)cc1	17461*	?	-16.4	6.3	-2.5	2.0
O=C1OCCN1C(=O)[C@H]1[C@H](c2ccc(Cl)cc2)C(c2cccc(Cl)c2)=NN1c1ccccc1	4314	-0.2	5.5	-18.4	0.9	-12.3
CN(C)/N=C/c1c(O)ccc2ccccc12	2910	0.4	-5.3	-2.0	-2.7	5.8
CN(Cc1ccccc1NCC(=O)Nc1ccccc1C#N)C1CCCCC1	3270	0.3	1.5	7.2	-4.4	5.4
Cc1ccc(CSc2nnc3c(n2)OC2(Nc4ccccc4-3)C(=O)Nc3ccc(F)cc32)cc1 (centres undefined)	12808	1.1	-7.0	13.2	-0.9	-1.8
CCn1c(=O)cc(SCC(=O)Nc2ccc3c(c2)OCCO3)c2ccccc21	20714*	7.4	9.7	3.0	-3.5	1.5
CN(C(=O)CSc1nc(-c2ccccc2)cn1N)C(c1ccccc1)c1ccccc1	24699*	-4.4	-5.0	6.5	-10.8	-3.2
CN(C)c1ccc(/C=N/NC(=O)c2cnc3ccccc3c2)cc1	3550	2.3	9.8	30.1	4.5	189.8*
O=C(N/C(=C\c1ccc(Br)cc1)C(=O)N1CCOCC1)c1ccccc1Cl	5612	1.6	-9.3	32.2	-0.1	2.7
